{"source": "the supplement of paper PMC12350171", "note": "Structures can show the parent of a compound that is named as a salt. Unmarked numbers belong to inactive results.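 Rule for the calls: active = AUC significantly below DMSO controls by Student t-fit with adjusted P under 0.01; inactive = not significantly reduced.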"}
{"system": "Haemophilus parainfluenzae", "test": "growth AUC normalised to DMSO control (fraction of control); higher = less growth inhibition, active = hit call of the paper", "settings": "20 µM", "procedure,_shortened": "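Hemin and NAD were added to the medium for Haemophilus parainfluenzae. All pathogens, after two anaerobic passages, were inoculated at a starting OD578 of 0.01 into pre-reduced mGAM plates with 20 μM compound and 1% DMSO under breathable seals, and OD578 was read hourly for 24 h in three biological replicates. AUC of each growth curve was obtained with the trapezoidal rule up to the exponential-to-stationary transition and normalised to DMSO controls from the same plate.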"}
{"compound": "O=C(CCCN1CCC(O)(c2ccc(Br)cc2)CC1)c1ccc(F)cc1", "note": "[Bromperidol]", "growth AUC normalised to DMSO control": 1.02}
{"compound": "CC(=O)OC[C@H]1O[C@@H]([S-])[C@H](OC(C)=O)[C@@H](OC(C)=O)[C@@H]1OC(C)=O.CCP(CC)CC.[Au+]", "note": "[Auranofin]", "growth AUC normalised to DMSO control": "0.189 (active)"}
{"compound": "CC(=O)SCC(Cc1ccccc1)C(=O)NCC(=O)OCc1ccccc1", "note": "(stereo not drawn) [Racecadotril]", "growth AUC normalised to DMSO control": 0.986}
{"compound": "CC(=O)[C@H]1CC[C@H]2[C@@H]3C[C@H](C)C4=CC(=O)CC[C@]4(C)[C@H]3[C@@H](O)C[C@]12C", "note": "[Medrysone]", "growth AUC normalised to DMSO control": 0.955}
{"compound": "C[C@]12C[C@H](O)[C@H]3[C@@H](CCC4=CC(=O)CC[C@@]43C)[C@@H]1CC[C@@H]2C(=O)CO", "note": "[Corticosterone]", "growth AUC normalised to DMSO control": 0.962}
{"compound": "CC(C)NCC(O)COc1ccc(CCOCC2CC2)cc1", "note": "(stereo not drawn) [Betaxolol hydrochloride]", "growth AUC normalised to DMSO control": 0.988}
{"compound": "c1ccc2c(c1)CCCC2C1=NCCN1", "note": "(stereo not drawn) [Tetrahydrozoline hydrochloride]", "growth AUC normalised to DMSO control": 0.986}
{"compound": "N=C(N)c1ccc(OCCCCCOc2ccc(C(=N)N)cc2)cc1", "note": "[Pentamidine isethionate]", "growth AUC normalised to DMSO control": 0.946}
